Data reported in PubChem BioAssay AID2517 (National Center for Advancing Translational Sciences (NCATS), 2010).
Where “and” joins values, the source holds several entries; their conditions need not be identical. Equal entries are not always repeated. Among all 350,000 compounds or so, about 1,200 (0.34%) were called active. Roughly 3% stayed inconclusive and do not appear here. Calls come from the whole dose curve; as a rule, active = well fitted inhibition curve with a large enough effect; inconclusive = small, poorly fitted or top-dose-only effect; inactive = no such curve, though single readings can be large or run the other way. For the sample, actives were picked, then their nearest neighbours and some compounds at random. More than one record can exist for a structure, and the calls need not agree.

biological target: DNA repair nuclease/redox regulator APEX1 (Homo sapiens) (UniProt P27695); assay: qHTS Assay for Inhibitors of the Human Apurinic/apyrimidinic Endonuclease 1 (APE1); settings: recombinant APE1, TAMRA/BHQ-2 abasic DNA cleavage fluorescence; activity change, negative = inhibition: at 65.8 µM (top of the series); note: nearly all actives have a fitted effect of over 55% in size;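 for activity change, negative = inhibition: plate controls were vehicle for no effect and reference inhibitor for full effect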
From the text: The apurinic/apyrimidinic endonuclease APE1 is the primary mammalian enzyme responsible for the removal of abasic (or AP) sites in DNA and functions centrally in the base excision DNA repair (BER) pathway. […] Thus, targeting APE1 could improve the efficacy of current treatment paradigms by promoting selective sensitization or protection of diseased and normal cells, respectively.
Inhibition of APE1 activity was screened by utilizing double-stranded short substrate containing tetrahydrofuran (THF) abasic site labeled with rhodamine-type fluorophore (TAMRA) at the 5'-end and with non-fluorescent Black Hole Quencher-2 (BHQ-2) at the opposing 3'-end. An increase in the fluorescence intensity due to incision of the abasic site by APE1 was used to measure the enzyme activity.
NIH Chemical Genomics Center [NCGC]
NIH Molecular Libraries Probe Centers Network [MLPCN]
Assay Provider: David M. Wilson, III, National Institute on Aging, NIH
Three uL of enzyme solution (0.75 nM APE1 final concentration) was dispensed to 1536-well Greiner black solid bottom plates. […] The plates were incubated for 15 min at room temperature, and then 1 uL of substrate solution (50 nM final concentration of TAMRA/BHQ-2) was added to start the reaction. The plates were immediately transferred into ViewLux High-throughput CCD imager (Perkin-Elmer) in order to measure the reaction progress in kinetic mode (three reads every 60 seconds) using 525 nm excitation and 598 nm emission fluorescence protocol. The fluorescence intensity difference between the third and the first time points was used to compute reaction progress. Results were normalized to buffer only columns and NSC13755 positive controls and negative control DMSO treated wells.
Potency is the fitted concentration of half-maximal effect.

Chain of DNA repair nuclease/redox regulator APEX1 (Homo sapiens) (P27695 whole entry, looked up): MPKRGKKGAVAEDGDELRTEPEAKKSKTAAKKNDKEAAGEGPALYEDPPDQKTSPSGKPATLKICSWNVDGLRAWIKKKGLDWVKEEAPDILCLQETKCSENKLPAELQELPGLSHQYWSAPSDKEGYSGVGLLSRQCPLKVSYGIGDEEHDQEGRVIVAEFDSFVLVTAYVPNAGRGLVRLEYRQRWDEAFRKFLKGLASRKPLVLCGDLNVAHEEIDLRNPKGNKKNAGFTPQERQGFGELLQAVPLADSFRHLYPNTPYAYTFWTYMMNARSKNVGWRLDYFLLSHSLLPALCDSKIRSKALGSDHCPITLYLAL

Q: How did the “activity change, negative = inhibition” value turn out when `C=CCCN(C(Cc1ccccc1)C(=O)OC)S(=O)(=O)c1cc(Br)ccc1Br` (stereo unspecified) was run?
A: -1.9% (inactive)

Q: `N#Cc1cccc(-c2ccc3ncnc(NCc4cccs4)c3c2)c1` was tested. Which “activity change, negative = inhibition” value did it give?
A: 0.81% (inactive)

Q: `C[C@@H]1O[C@@H](OC[C@H]2O[C@@H](Oc3cc(O)c4c(c3)O[C@H](c3ccc(O)c(O)c3)CC4=O)[C@H](O)[C@@H](O)[C@@H]2O)[C@H](O)[C@H](O)[C@H]1O` was tested. Which “activity change, negative = inhibition” value did it give?
A: -10.7% (inactive)

Q: `CC(=O)OCC1OC(C#CCCCc2ccccc2)C=CC1OC(C)=O` (stereo unspecified) was tested. Which activity change, negative = inhibition did it give?
A: 10.7% [at 12.4 µM] (inactive) and -3.91% [at 12.4 µM] (inactive)

Q: For `O=C1N/C(=C/c2cccn2-c2ccccc2)C(=O)N1c1cccc(Cl)c1`, which “activity change, negative = inhibition” value is on record?
A: 6.35% (inactive)

Q: For `O=c1ccc2c(-c3ccccc3S(=O)(=O)O)c3ccc(O)c(O)c3oc-2c1O`, which Potency is on record?
A: 0.0947 µM (active)

Q: Which activity change, negative = inhibition does the source give for `COC(=O)C1=C(C(=O)OC)[C@@H]2N(C)c3ccccc3[C@@]23C[C@@H](C(=O)OC)N(S(=O)(=O)c2cccs2)C3=N1` here?
A: -14.4% [at 12.4 µM] (inactive)

Q: `Cc1ccc(Cc2cnc(N)s2)o1` was tested. Which Potency did it give?
A: 28.2 µM (active)

Q: How did the Potency turn out when `C=CC(COCc1ccccc1)N(Cc1ccccc1)S(=O)(=O)c1ccccc1Br` (stereo unspecified) was run?
A: inactive

Q: Which “activity change, negative = inhibition” value does the source give for `CN1CCCC1CCO[C@@](C)(c1ccccc1)c1ccc(Cl)cc1` (stereo partly specified) here?
A: 0.95% (inactive)

Q: Which “activity change, negative = inhibition” value does the source give for `CC(N)(C(=O)O)c1ccc(-c2nn[nH]n2)cc1` (stereo unspecified) here?
A: 7.06% (inactive)

Q: How did the “activity change, negative = inhibition” value turn out when `CC1=C2[C@@H](O)[C@H]([C@@H](C)C(=O)NCCC(C)C)CC[C@@]2(C)C=CC1=O` was run?
A: -2.86% (inactive)

Q: With `Cc1nccn1CC(=O)N/N=C/c1ccc(O)c(O)c1` as the compound, how does the Potency read?
A: 25.1 µM (active)

Q: Which “activity change, negative = inhibition” value does the source give for `COC(=O)[C@@]1(Cc2ccccc2)[C@H]2c3cc(C(=O)N(C)C)n(CCSCCO)c3C[C@H]2CN1C(=O)c1ccccc1` here?
A: -0.311% (inactive)

Q: Which Potency does the source give for `Cc1cc(C)c2nc(-c3ccco3)cc(C(=O)O)c2c1` here?
A: 7.08 µM (active)

Q: How did the “activity change, negative = inhibition” value turn out when `CCC[C@@H]1C[C@@]1(CCC)C(NS(=O)(=O)c1cccc2cccnc12)c1ccc(Cl)cc1` (stereo partly specified) was run?
A: 14.7% (inactive)

Q: With `CC(C)C(N)C(=O)OCCOCn1cnc2c(=O)[nH]c(N)nc21` (stereo unspecified) as the compound, how does the “activity change, negative = inhibition” value read?
A: 3.96% (inactive)

Q: With `CCOc1cc(/C=N/NC(=O)CN2CCCCC2)ccc1O` as the compound, how does the “activity change, negative = inhibition” value read?
A: 32% (inactive)

Q: How did the Potency turn out when `Nc1ccc2nc3c(=O)[nH]c(=S)[nH]c3nc2c1` was run?
A: 0.501 µM (active)

Q: How did the “activity change, negative = inhibition” value turn out when `Cn1c(SCC(=O)N/N=C/c2ccc(O)c(O)c2)nc2ccccc21` was run?
A: -9.26% (inactive)

Q: How did the “activity change, negative = inhibition” value turn out when `COc1c(O)c2c(=O)cc(OC)c3c4c(OC)cc(=O)c5c(O)c(OC)c6c(c(c1C[C@@](C)(O)[C@H]6C(C)=O)c23)c54` was run?
A: -10.2% (inactive)

Q: `O=C(c1ccncc1)N1CCC2(CCN(Cc3cc(C(F)(F)F)cc(C(F)(F)F)c3)CC2)CC1` was tested. Which “activity change, negative = inhibition” value did it give?
A: 2.27% (inactive)

Q: With `CC(=O)CC(C)C` as the compound, how does the “activity change, negative = inhibition” value read?
A: -0.561% (inactive)

Q: `COC(=O)[C@@]1(Cc2ccccc2)[C@H]2c3cc(C(=O)N4CCCC4)n(Cc4ccc(C)o4)c3C[C@H]2CN1C(=O)c1ccccc1` was tested. Which “activity change, negative = inhibition” value did it give?
A: -5.54% (inactive)

Q: With `C#CCC(C(=O)OC)(C(=O)OC)C(C[N+](=O)[O-])c1ccccc1` (stereo unspecified) as the compound, how does the “activity change, negative = inhibition” value read?
A: 1.76% [at 12.4 µM] (inactive)

Q: For `O=c1c(O)c(Br)ccc2c(Br)c(O)c(O)c(O)c12`, which Potency is on record?
A: 1.12 µM (active)

Q: Which Potency does the source give for `C=CCCN(Cc1ccccc1)S(=O)(=O)c1ccccc1Br` here?
A: inactive and 199 nM (active)

Q: With `Cc1ccc(-c2nn(CC(C)(C)C)c3ncnc(N)c23)cc1` as the compound, how does the “activity change, negative = inhibition” value read?
A: -2.29% (inactive)

Q: Which activity change, negative = inhibition does the source give for `CC(C)CN1CCc2nc(-c3ccccc3)c3c(c2C1)COC(C)C3` (stereo unspecified) here?
A: 8.68% [at 12.4 µM] (inactive)

Q: For `CN1[C@H]2CC(OC(=O)[C@@H](CO)c3ccccc3)C[C@H]1[C@H]1O[C@H]12` (stereo partly specified), which activity change, negative = inhibition is on record?
A: -4.8% [at 21 µM] (inactive)

Q: With `CC1CCCN(C(=O)c2cc(-c3ccco3)nc3ccccc23)C1` (stereo unspecified) as the compound, how does the “activity change, negative = inhibition” value read?
A: 17.7% (inactive)

Q: How did the “activity change, negative = inhibition” value turn out when `Cc1ccc(Br)cc1` was run?
A: -0.853% (inactive)

Q: `COC(=O)C1=C(C)N(Cc2ccccc2)C2=C3C(=O)N(c4ccccc4)C(=O)C3[C@@](O)(C(=O)OC)C(=O)N2C1c1ccccc1` (stereo partly specified) was tested. Which activity change, negative = inhibition did it give?
A: -8.1% [at 12.4 µM] (inactive) and -10.6% [at 12.4 µM] (inactive)

Q: How did the “activity change, negative = inhibition” value turn out when `COCCNc1ncnc2ccc(-c3cccnc3)cc12` was run?
A: -1.42% (inactive)

Q: Which Potency does the source give for `Cc1ccccc1NC(=O)CN1C(=O)N/C(=C\c2cccn2-c2cccc(C(=O)O)c2)C1=O` here?
A: 3.16 µM (active)

Q: For `CCCCCCCC[C@@H](O)/C=C/C=C/C=C\[C@@H](O)CCCC(=O)O`, which “activity change, negative = inhibition” value is on record?
A: -7.47% (inactive)

Q: How did the “activity change, negative = inhibition” value turn out when `COc1ccc(-c2oc3cc(OC)ccc3c2C(=O)c2ccc(C#N)cc2)cc1` was run?
A: -7.81% (inactive)

Q: Which “activity change, negative = inhibition” value does the source give for `O=C(c1cc(-c2ccco2)nc2ccccc12)N(Cc1nnc(-c2ccc(Cl)cc2)o1)C1CC1` here?
A: -25.3% (inactive)

Q: `C=CCOC(=O)NC(c1ccc(F)c(F)c1)C(C(=O)COC)C(=O)OC` (stereo unspecified) was tested. Which Potency did it give?
A: inactive

Q: Which “activity change, negative = inhibition” value does the source give for `CC(C)=CCC[C@]1(C)[C@@H](CC=C(C)C)C[C@@]2(CC=C(C)C)C(=O)[C@]1(C(=O)C(C)C)C(=O)C(CC=C(C)C)=C2O` here?
A: -2.28% (inactive)

Q: Which “activity change, negative = inhibition” value does the source give for `C#CCOCCOCCOCCNc1nc(N2CCN(C(=O)[C@H](CCCCN)n3cc([C@@H](N)C(C)CC)nn3)CC2)nc(N2CCN(C(=O)[C@H](Cc3ccc(O)cc3)n3cc([C@@H](N)C(C)CC)nn3)CC2)n1` (stereo partly specified) here?
A: 24.6% (inactive)

Q: How did the Potency turn out when `C#CCOCCOCCOCCNc1nc(N2CCN(C(=O)C(Cc3ccc(O)cc3)n3cc(C(N)CC(C)C)nn3)CC2)nc(N2CCN(C(=O)C(Cc3ccc(O)cc3)n3cc(C(N)C(C)CC)nn3)CC2)n1` (stereo unspecified) was run?
A: 31.6 µM (active)

Q: For `COC(=O)[C@@]1(Cc2ccc(F)cc2)[C@@H]2[C@@H](CC(=O)[C@H]2CC(=O)C(=O)N2CCCC2)CN1C(=O)c1ccccc1`, which “activity change, negative = inhibition” value is on record?
A: -5.41% (inactive)

Q: For `CCCN1[C@H](C(=O)OC)C[C@@]2(O)[C@@H](O)[C@@H](O)[C@@H](O)C[C@@H]12`, which “activity change, negative = inhibition” value is on record?
A: 14.8% (inactive)

Q: Which “activity change, negative = inhibition” value does the source give for `Cc1ccc(CCC(=O)Nc2ncc(Cc3cc(Cl)ccc3Cl)s2)o1` here?
A: -4.89% (inactive)

Q: How did the “activity change, negative = inhibition” value turn out when `CC1(C)C=CC(=O)[C@]2(C)C1CC(=O)[C@]1(C)C2CC[C@@]2(C)C(c3ccoc3)OC(=O)C3OC321` (stereo partly specified) was run?
A: 0.648% (inactive)

Q: `C#CCOCCOCCOCCNc1nc(N2CCN(C(=O)[C@H](Cc3ccc(O)cc3)n3cc(C(N)CC(C)C)nn3)CC2)nc(N2CCN(C(=O)[C@H](CCC(=O)O)n3cc(C(N)[C@H](C)CC)nn3)CC2)n1` (stereo partly specified) was tested. Which “activity change, negative = inhibition” value did it give?
A: -11.9% (inactive)

Q: How did the “activity change, negative = inhibition” value turn out when `Nc1ncn(C2OC(CO)C(O)C2O)c(=O)n1` (stereo unspecified) was run?
A: -0.222% (inactive)

Q: `CC(=O)OCC(=O)C1CCC2C3CCC4=CC(=O)CC[C@@]4(C)C3CC[C@]12C` (stereo partly specified) was tested. Which “activity change, negative = inhibition” value did it give?
A: 1.89% (inactive)

Q: With `O=C(c1cccc(F)c1)N1CCC2(CCCN(Cc3ccncc3)C2)CC1` as the compound, how does the “activity change, negative = inhibition” value read?
A: -0.987% (inactive)

Q: For `Cc1ccccc1NC(=O)CSC(=O)c1ccccc1`, which “activity change, negative = inhibition” value is on record?
A: 8.15% (inactive)
